# Measurements as given in PubChem BioAssay AID1159607 (Small Molecule Screening Facility, UW Madison, 2016).
# Where “and” joins values, the source holds several entries; their conditions need not be identical. Equal entries are not always repeated. Among all 70,000 compounds or so, about 400 (0.57%) were called active. What follows is part of a selection rich in actives, with near analogues and random picks from the rest. Unmarked numbers belong to inactive results. No stated cut-off is given here; in the data, active means FP signal below about 40; inactive means the rest.
# Test system: RMI core complex (RMI1/RMI2) binding to FANCM MM2 peptide, human
# Assay: disruptors of RMI1/RMI2 association with MM2 peptide – biochemical, fluorescence polarization, human, primary screen (AID 1159607)
# Conditions: RMI core complex with F-MM2 peptide, at 33 µM, stronger effect = lower value
row,SMILES,FP signal (polarization)
1,Cn1nccc1-c1nnc(NC(=O)c2c(F)cccc2Cl)o1,75
2,Clc1ccc(C=Nc2cccnc2)c(Cl)c1,63
3,CCOC(=O)c1c(NC(=O)c2ccc(C(=O)OC)cc2)sc2c1CCC2,75
4,Cc1ccc(C)c(NC(=O)CCS(=O)(=O)c2ccccc2)c1,70
5,CCCOc1ccc(S(=O)(=O)N2CCN(c3ccc(F)cc3)CC2)cc1C,66
6,COc1ccc(OC)c(Nc2nc(CC(=O)Nc3nc4ccccc4s3)cs2)c1,66
7,O=C(CSc1nnc2ccc(-c3cccs3)nn12)NCCc1ccccc1,54
8,O=C(Cn1cc(-c2nnc(-c3ccccc3)o2)c2ccccc21)N1CCCC1,130
9,CC[N+](C)(CC)CCC[n+]1c(-c2ccccc2)c2cc(N)ccc2c2ccc(N)cc21,-45 (active)
10,O=C(C1=C(O)C(=O)N(CCCN2CCOCC2)C1c1ccco1)c1cccs1 (configuration not stated),57
11,c1ccc(-c2nc(SCc3nc4ccccc4[nH]3)oc2-c2ccccc2)cc1,64
12,SCCc1nc2ccccc2[nH]1,63
13,Cn1nc(-c2cccc(NC(=O)c3ccccc3C(F)(F)F)c2)ccc1=O,56
14,C(=N/NC1=NCCN1Cc1ccccc1)/c1ccc2c(c1)OCO2,51 and 48
15,COc1ccc(-c2cc(-c3cccs3)nc3sc(C(N)=O)c(N)c23)cc1,33 (active)
16,Cc1cc(-c2nnc(NC(=O)CCCS(=O)(=O)c3ccc(F)cc3)o2)nn1C,61
17,O=S(=O)(c1cccnc1)N1CCN(c2ccc(-c3cccs3)nn2)CC1,69
18,CSc1cccc(NC(=O)C(=O)NCCc2ccccc2)c1,65
19,CCOc1ccc(S(=O)(=O)Nc2ccc3c(c2)CN(C(=O)C2CC2)CC3)cc1F,66
20,COc1ccccc1CCNC(=O)C(=O)NC1CCCCCC1,51
21,O=C(O)/C=C/C(=O)Nc1ccc(Oc2ccc(Cl)cc2)cc1,53
22,O=C(COc1ccc(Cl)cc1Cl)Nc1nnc(SCC(=O)Nc2nnc(-c3cccc([N+](=O)[O-])c3)s2)s1,16 (active)
23,CC(C)c1c(O)ccc2c1CCC1[C@@](C)(CO)CCC[C@]21C (some centres not stated),58
24,O=C1CCc2cc(S(=O)(=O)NCc3ccco3)cc3c2N1CCC3,54
25,CC1CCCCC1NC(=O)C(=O)c1cn(CC(=O)N2CCCCC2)c2ccccc12 (configuration not stated),56
26,COc1ccc(-c2nnc(NC(=O)CSc3ccc(Cl)cc3)s2)cc1,67
27,Cc1cccn2c(=O)c(/C=C3\SC(=S)N(C)C3=O)c(NCc3ccc4c(c3)OCO4)nc12,42
